Measured values as given in PubChem BioAssay (EPA / NIEHS).
The source made the active and inactive calls. Rule for the calls: active = hit-call score of the fitted dose curve at least 0.9, where 1 is the maximum; inactive = score below 0.9.

Tests used:
[1] = APR_HepG2_NuclearSize_72hr: Apredica 72-hour HepG2 Assay for Nuclear Size (AID 2282925); conditions: high-content imaging, actives raise or lower the signal
Outline: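 Nuclear size was read by high-content imaging of Hoechst 33342 stain after formaldehyde fixation. Compounds ran 72 h on HepG2 at 0.39 to 200 uM, with final DMSO 0.5% v/v. Curves fitted both directions relative to DMSO control.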

[2] = ATG_CRE_CIS: Attagene CIS-FACTORIAL HepG2 Assay for human cAMP Responsive Element (CRE) binding protein 3 (AID 2282926); conditions: HepG2 CRE cis-reporter, Attagene multiplexed mRNA; actives raise or lower the signal
Outline: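 Endogenous transcription factor activity read via CRE-regulated reporter transcripts in transfected HepG2 cells. After 24 h exposure, RNA was reverse-transcribed, amplified, fluorescently labelled and sized by capillary electrophoresis; gain or loss fitted against DMSO.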

[3] = target: CCAAT/enhancer-binding protein beta (Homo sapiens) (UniProt P17676); experiment: ATG_C_EBP_CIS: Attagene CIS-FACTORIAL HepG2 Assay for human CCAAT/Enhancer Binding Protein (C/EBP) beta (AID 2282927); conditions: HepG2 Attagene cis-factorial transcription factor reporter; actives raise or lower the signal
Sequence of CCAAT/enhancer-binding protein beta (Homo sapiens) (P17676 whole entry, looked up): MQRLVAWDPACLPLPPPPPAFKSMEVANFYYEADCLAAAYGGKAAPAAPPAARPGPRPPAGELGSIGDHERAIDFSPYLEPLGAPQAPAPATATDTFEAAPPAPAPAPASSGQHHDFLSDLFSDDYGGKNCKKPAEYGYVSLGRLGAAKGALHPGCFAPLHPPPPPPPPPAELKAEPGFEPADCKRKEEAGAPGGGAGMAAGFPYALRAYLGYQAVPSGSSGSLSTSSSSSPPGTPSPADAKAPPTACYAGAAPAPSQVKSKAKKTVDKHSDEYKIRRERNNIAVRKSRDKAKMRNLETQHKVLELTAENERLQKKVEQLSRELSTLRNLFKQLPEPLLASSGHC
Outline: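 Endogenous transcription factor activity in human liver HepG2 cells is inferred from induction of a CEBPB-linked reporter mRNA. Exposure lasts 24 h; activity is fitted in both directions relative to DMSO.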

[4] = ATG_CMV_CIS: Attagene CIS-FACTORIAL HepG2 Assay for human CMV (Internal Marker) (AID 2282928); conditions: HepG2 CMV promoter reporter, transcription factor profiling; actives raise or lower the signal;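 note: endpoint acts as a background internal control marker rather than a target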
Outline: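 Readout: fluorescent reporter cDNA fragments separated by capillary electrophoresis after RT-PCR and HpaI cut. Cells: HepG2 carrying transfected cis-promoter reporter constructs, dosed 24 h. Endpoint serves as background internal-marker control, fit bidirectionally versus DMSO.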

[5] = ATG_DR4_LXR_CIS: Attagene CIS-FACTORIAL HepG2 Assay for human Liver X Receptor (LXR), DR4 submotif (AID 2282929); conditions: HepG2 Attagene DR4 cis-reporter, mRNA transcription; actives raise or lower the signal
Outline: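 Fluorescence intensity of labelled reporter cDNA fragments, separated by capillary electrophoresis, gives the signal. HepG2 cells bearing cis-regulated reporter constructs were treated 24 h; activity fitted bidirectionally relative to DMSO negative control.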

[6] = target: Aryl hydrocarbon receptor (Homo sapiens) (UniProt P35869); experiment: ATG_Ahr_CIS: Attagene CIS-FACTORIAL HepG2 Assay for human Aryl Hydrocarbon Receptor (Ahr) (AID 2282930); conditions: HepG2 AhR cis-factorial reporter transcription; actives raise or lower the signal
Sequence of Aryl hydrocarbon receptor (Homo sapiens) (P35869 whole entry, looked up): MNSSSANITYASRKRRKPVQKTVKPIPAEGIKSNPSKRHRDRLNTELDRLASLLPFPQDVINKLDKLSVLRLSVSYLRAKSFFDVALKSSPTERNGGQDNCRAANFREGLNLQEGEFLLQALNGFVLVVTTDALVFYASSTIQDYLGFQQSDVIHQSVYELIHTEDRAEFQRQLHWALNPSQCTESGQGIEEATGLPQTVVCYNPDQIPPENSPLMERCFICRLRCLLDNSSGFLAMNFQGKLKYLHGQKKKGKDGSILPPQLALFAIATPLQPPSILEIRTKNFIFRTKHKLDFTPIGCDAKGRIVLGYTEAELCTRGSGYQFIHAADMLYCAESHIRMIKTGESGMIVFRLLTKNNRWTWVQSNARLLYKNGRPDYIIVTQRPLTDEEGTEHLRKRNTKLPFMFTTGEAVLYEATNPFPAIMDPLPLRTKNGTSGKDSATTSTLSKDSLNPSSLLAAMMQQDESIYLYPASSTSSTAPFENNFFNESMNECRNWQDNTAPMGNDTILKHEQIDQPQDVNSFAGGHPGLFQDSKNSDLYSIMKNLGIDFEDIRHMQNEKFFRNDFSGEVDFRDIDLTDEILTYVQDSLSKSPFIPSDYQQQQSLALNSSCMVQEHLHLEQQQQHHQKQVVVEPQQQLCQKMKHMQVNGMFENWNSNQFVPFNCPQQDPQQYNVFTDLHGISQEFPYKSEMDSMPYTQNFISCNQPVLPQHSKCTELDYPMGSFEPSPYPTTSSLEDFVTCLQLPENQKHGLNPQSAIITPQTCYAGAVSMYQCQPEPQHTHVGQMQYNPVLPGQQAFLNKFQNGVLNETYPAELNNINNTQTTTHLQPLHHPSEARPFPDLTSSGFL
Outline: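 Transient MRTU transfection of HepG2 → 24 h compound exposure → total RNA, oligo(dT) RT → PCR, 6-FAM extension, HpaI cut → CE fluorescence. DMSO = baseline; bidirectional curve fit.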

[7] = ATG_AP_1_CIS: Attagene CIS-FACTORIAL HepG2 Assay for human Activator Protein 1 (AP-1) (AID 2282931); conditions: HepG2 Attagene cis-factorial AP-1 reporter mRNA; actives raise or lower the signal
Outline: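 Multiplexed HepG2 reporter assay, 24 h dosing. mRNA induction detected by RT-PCR plus capillary electrophoresis. Activity fitted in both directions against DMSO.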

[8] = ATG_AP_2_CIS: Attagene CIS-FACTORIAL HepG2 Assay for human Activator Protein 2 (AP-2) (AID 2282932); conditions: HepG2 AP-2 cis-reporter, Attagene transcription factor profiling; actives raise or lower the signal
Outline: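 Transiently transfected HepG2 cells are exposed to chemical for 24 h. Reporter transcripts are then measured as fluorescence following RT-PCR and capillary separation, and gain- or loss-of-signal is fitted relative to DMSO.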

[9] = ATG_BRE_CIS: Attagene CIS-FACTORIAL HepG2 Assay for human Bone Morphogenetic Protein (BMP) Response Element (BRE) (AID 2282933); conditions: HepG2 BMP response element reporter, Attagene transcription factor profiling; actives raise or lower the signal
Outline: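 HepG2 cells transiently transfected with multiplexed cis-element reporter units were dosed with chemical for 24 h. Reporter mRNA was measured by RT-PCR with fluorescent labelling, HpaI digestion and capillary electrophoresis; bidirectional fitting relative to DMSO.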

[10] = target: Retinoic acid receptor alpha (Homo sapiens) (UniProt P10276); experiment: ATG_DR5_RAR_CIS: Attagene CIS-FACTORIAL HepG2 Assay for human Retinoic Acid Receptor Alpha (RARE), DR5 submotif (AID 2282934); conditions: HepG2 Attagene cis-factorial RARE DR5 reporter, mRNA; actives raise or lower the signal;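 for AC50: reporter responds to endogenous RAR alpha beta and gamma in HepG2 not RARA alone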
Sequence of Retinoic acid receptor alpha (Homo sapiens) (P10276 whole entry, looked up): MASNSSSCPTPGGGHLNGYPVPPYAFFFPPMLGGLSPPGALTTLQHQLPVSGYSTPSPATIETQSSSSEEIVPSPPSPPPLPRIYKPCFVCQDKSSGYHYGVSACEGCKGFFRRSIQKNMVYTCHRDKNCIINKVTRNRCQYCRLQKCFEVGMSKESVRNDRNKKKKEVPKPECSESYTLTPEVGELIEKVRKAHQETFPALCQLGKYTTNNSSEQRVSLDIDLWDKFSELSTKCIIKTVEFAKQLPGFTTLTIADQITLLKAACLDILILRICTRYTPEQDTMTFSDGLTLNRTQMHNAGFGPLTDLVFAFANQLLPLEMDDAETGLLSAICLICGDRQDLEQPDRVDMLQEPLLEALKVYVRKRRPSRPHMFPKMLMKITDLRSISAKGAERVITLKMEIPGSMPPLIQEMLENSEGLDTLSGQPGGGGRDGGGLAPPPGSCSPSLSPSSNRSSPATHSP
Outline: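 Transient MRTU transfection of HepG2; 24 h compound treatment; TriZol RNA, oligo(dT) RT, PCR, FAM labelling, capillary electrophoresis. Bidirectional fit vs DMSO. Endogenous TF activity at DR5 RARE.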

[11] = target: Transcription factor E2F1 (Homo sapiens) (UniProt Q01094); experiment: ATG_E2F_CIS: Attagene CIS-FACTORIAL HepG2 Assay for human E2F Transcription Factor 1 (AID 2282935); conditions: HepG2 Attagene cis-reporter, E2F reporter RNA transcripts; actives raise or lower the signal
Sequence of Transcription factor E2F1 (Homo sapiens) (Q01094 whole entry, looked up): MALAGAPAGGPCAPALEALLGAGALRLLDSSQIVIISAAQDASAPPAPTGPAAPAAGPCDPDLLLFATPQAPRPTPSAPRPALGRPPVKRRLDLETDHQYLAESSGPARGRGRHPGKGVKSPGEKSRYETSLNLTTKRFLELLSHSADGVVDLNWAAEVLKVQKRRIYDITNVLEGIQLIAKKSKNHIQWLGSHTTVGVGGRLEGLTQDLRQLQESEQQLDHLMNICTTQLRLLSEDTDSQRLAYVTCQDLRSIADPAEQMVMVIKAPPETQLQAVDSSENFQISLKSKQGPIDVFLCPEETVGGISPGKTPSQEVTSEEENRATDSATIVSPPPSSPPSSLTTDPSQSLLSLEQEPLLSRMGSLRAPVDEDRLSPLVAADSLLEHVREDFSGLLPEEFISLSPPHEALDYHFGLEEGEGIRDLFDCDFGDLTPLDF
Outline: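 Fluorescent RT-PCR products, digested with HpaI for 2 h at 37 C, are separated by capillary electrophoresis. Source RNA comes from transfected HepG2 cultures treated for 24 h.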

[12] = ATG_E_Box_CIS: Attagene CIS-FACTORIAL HepG2 Assay for human Enhancer Box (E-box) (AID 2282936); conditions: HepG2 E-box cis-reporter transcription, actives raise or lower the signal
Outline: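 Fluorescent reporter fragments separated by capillary electrophoresis gave the signal; mRNA came from HepG2 cells transfected with cis-element reporters and treated 24 h. Curves fitted bidirectionally relative to DMSO controls.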

[13] = ATG_M_61_CIS: Attagene CIS-FACTORIAL HepG2 Assay for M61 Transcription Factor (Internal Marker) (AID 2282937); conditions: HepG2 Attagene CIS-FACTORIAL M61 internal marker reporter; actives raise or lower the signal
Outline: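 Endogenous transcription factor activity in HepG2 is read through transiently transfected cis-element reporter units. After 24 h dosing, RNA undergoes reverse transcription, PCR and primer extension with 6-FAM before capillary electrophoresis; DMSO-referenced bidirectional fit.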

[14] = ATG_EGR_CIS: Attagene CIS-FACTORIAL HepG2 Assay for human Early Growth Response 1 (EGR1) (AID 2282938); conditions: HepG2 Attagene CIS-FACTORIAL EGR reporter mRNA; actives raise or lower the signal
Outline: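 Activity is taken as induction or loss of reporter mRNA versus DMSO, fitted bidirectionally. Transcripts from cis-regulated reporter units in transiently transfected HepG2 were measured after 24 h by RT-PCR with capillary electrophoresis.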

[15] = ATG_M_19_CIS: Attagene CIS-FACTORIAL HepG2 Assay for M19 Transcription Factor (Internal Marker) (AID 2282939); conditions: HepG2 Attagene CIS-FACTORIAL M19 internal marker reporter; actives raise or lower the signal
Outline: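 HepG2 cells transiently transfected with cis-regulated multiple reporter transcription units were dosed for 24 h; reporter mRNA was quantified by RT-PCR, 6-FAM primer-extension labelling, HpaI digestion and capillary electrophoresis, with bidirectional fitting against DMSO baseline.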

[16] = ATG_ERE_CIS: Attagene CIS-FACTORIAL HepG2 Assay for Estrogen Response Element (ERE) (AID 2282940); conditions: HepG2 ERE cis-reporter, Attagene RNA transcript; actives raise or lower the signal
Outline: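 HepG2 cells transiently transfected with cis-promoter-driven multiplexed reporter transcription units report endogenous TF activity. After 24 h compound exposure, reporter mRNA is quantified by RT-PCR with capillary electrophoresis fluorescence; bidirectional fitting versus DMSO baseline.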

[17] = ATG_Ets_CIS: Attagene CIS-FACTORIAL HepG2 Assay for human Erythroblast Transformation Specific (ETS) (AID 2282941); conditions: HepG2 ETS cis-reporter transcription, actives raise or lower the signal
Outline: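 RT-PCR/capillary electrophoresis fluorescence read-out of reporter mRNA; HepG2 transient multi-reporter transfection; 24 h compound exposure; gain or loss of signal fitted bidirectionally relative to DMSO.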

[18] = target: Hepatocyte nuclear factor 3-beta (Homo sapiens) (UniProt Q9Y261); experiment: ATG_FoxA2_CIS: Attagene CIS-FACTORIAL HepG2 Assay for human Forkhead box A2 (FOXA2) (AID 2282942); conditions: HepG2 cis-reporter transcription factor activity, 24 h; actives raise or lower the signal
Sequence of Hepatocyte nuclear factor 3-beta (Homo sapiens) (Q9Y261 whole entry, looked up): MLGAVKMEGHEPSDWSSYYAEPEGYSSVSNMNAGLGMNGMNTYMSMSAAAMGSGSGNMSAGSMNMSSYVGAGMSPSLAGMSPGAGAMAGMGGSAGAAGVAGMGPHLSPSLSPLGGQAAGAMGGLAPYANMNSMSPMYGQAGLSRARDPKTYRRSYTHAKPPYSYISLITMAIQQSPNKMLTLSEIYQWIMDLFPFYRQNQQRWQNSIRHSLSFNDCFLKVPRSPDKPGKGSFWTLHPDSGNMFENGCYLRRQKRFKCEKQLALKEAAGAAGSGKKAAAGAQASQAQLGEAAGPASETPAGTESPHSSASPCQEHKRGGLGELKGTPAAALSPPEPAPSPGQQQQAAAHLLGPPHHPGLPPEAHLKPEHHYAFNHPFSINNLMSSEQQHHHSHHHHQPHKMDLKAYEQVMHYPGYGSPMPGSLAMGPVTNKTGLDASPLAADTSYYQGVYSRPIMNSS
Outline: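 Reporter transcript induction is measured by fluorescence after capillary electrophoresis of RT-PCR products from HepG2 cells exposed 24 h. Cis-regulated reporter units report endogenous factor activity; curves fitted both directions against DMSO.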

[19] = ATG_FoxO_CIS: Attagene CIS-FACTORIAL HepG2 Assay for human Forkhead box O (FoxO) (AID 2282943); conditions: HepG2 Attagene cis-reporter, FoxO element, mRNA; actives raise or lower the signal
Outline: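 HepG2, transient MRTU transfection (cis element, endogenous TFs). Dose 24 h. TriZol RNA → oligo(dT) RT → PCR → 6-FAM primer extension → HpaI cut → CE. Gain/loss vs DMSO.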

[20] = ATG_GATA_CIS: Attagene CIS-FACTORIAL HepG2 Assay for human GATA Binding Protein (AID 2282944); conditions: HepG2 GATA cis-element reporter, Attagene multiplex mRNA; actives raise or lower the signal
Outline: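 HepG2 cells transiently transfected with multiplexed cis-element reporter units reflecting endogenous transcription factor activity; reporter mRNA measured after 24 h dosing by RT-PCR, 6-FAM labeling, HpaI digestion and capillary electrophoresis. Bidirectional fitting versus DMSO baseline.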

Measured: AC50

Fc1ccc(Oc2ccnc3cc(Cl)cc(Cl)c23)cc1
inactive: [1] | [2] | [3] | [6] | [7] | [8] | [9] | [11] | [13] | [14] | [15] | [16] | [17] | [18] | [19] | [20]
active: [4] 6.43 µM | [5] 2.72 µM | [10] 2.77 µM | [12] 5.95 µM

COc1cnc(OC)n2nc(NS(=O)(=O)c3c(OCC(F)F)cccc3C(F)(F)F)nc12
inactive: [1] | [2] | [3] | [4] | [5] | [6] | [7] | [8] | [9] | [11] | [12] | [13] | [14] | [15] | [16] | [17] | [18] | [19] | [20]

CC1COC(Cn2cncn2)(c2ccc(Oc3ccc(Cl)cc3)cc2Cl)O1 (configuration not stated)
active: [2] 1.6 µM | [3] 0.829 µM | [7] 4.29 µM | [9] 1.71 µM | [16] 0.245 µM
inactive: [1] | [4] | [5] | [6] | [8] | [10] | [11] | [12] | [13] | [14] | [15] | [17] | [18] | [19] | [20]

CC(C)Oc1cc(-n2nc(C(C)(C)C)oc2=O)c(Cl)cc1Cl
inactive: [1] | [2] | [3] | [5] | [6] | [8] | [11] | [12] | [13] | [14] | [15] | [17] | [18] | [19] | [20]
active: [4] 6.05 µM | [7] 21.8 µM | [9] 50 µM | [10] 0.86 µM | [16] 12.8 µM

CCNc1nc(Cl)nc(NC(C)C)n1
inactive: [1] | [2] | [3] | [4] | [5] | [6] | [7] | [8] | [9] | [11] | [12] | [13] | [14] | [15] | [16] | [17] | [18] | [19] | [20]

CN(C)C(=S)SSC(=S)N(C)C
inactive: [1] | [2] | [3] | [4] | [5] | [6] | [7] | [8] | [9] | [10] | [11] | [12] | [13] | [14] | [15] | [16] | [17] | [18] | [19] | [20]

CC1=C(C(=O)Nc2ccccc2)SCCO1
inactive: [1] | [2] | [3] | [4] | [5] | [6] | [7] | [8] | [9] | [10] | [11] | [12] | [13] | [14] | [15] | [16] | [17] | [18] | [19] | [20]

CCOP(=S)(OCC)SCn1c(=O)oc2cc(Cl)ccc21
inactive: [1] | [6] | [7] | [8] | [11] | [12] | [13] | [14] | [15] | [16] | [18] | [19] | [20]
active: [2] 9.92 µM | [3] 12.9 µM | [4] 26.4 µM | [5] 80.8 µM | [9] 50 µM | [10] 12.7 µM | [17] 50 µM

CCOC(=O)C(Cl)Cc1cc(-n2nc(C)n(C(F)F)c2=O)c(F)cc1Cl (configuration not stated)
active: [16] 50 µM
inactive: [1] | [2] | [3] | [4] | [5] | [6] | [7] | [8] | [9] | [10] | [11] | [12] | [13] | [14] | [15] | [17] | [18] | [19] | [20]

CC(C)C1(C)N=C(c2nc3ccccc3cc2C(=O)O)NC1=O (configuration not stated)
inactive: [1] | [2] | [3] | [4] | [5] | [6] | [7] | [8] | [9] | [10] | [11] | [12] | [13] | [14] | [15] | [16] | [17] | [18] | [19] | [20]

CCOc1cc(Oc2ccc(C(F)(F)F)cc2Cl)ccc1[N+](=O)[O-]
active: [3] 23.6 µM | [4] 13.6 µM | [5] 33.1 µM | [7] 22 µM | [9] 16.6 µM | [16] 13.1 µM
inactive: [1] | [2] | [6] | [8] | [10] | [11] | [12] | [13] | [14] | [15] | [17] | [18] | [19] | [20]

Cc1cc(Cl)ccc1OCC(=O)O
inactive: [1] | [2] | [3] | [4] | [5] | [6] | [7] | [8] | [9] | [11] | [12] | [13] | [14] | [15] | [16] | [17] | [18] | [19] | [20]
